Experimental data reported in ChEMBL document CHEMBL3988442, “University of Dundee, Small-Polar-MMV Screening Library” (2021).

Experiments:
[1] = molecular target: T1, Aspartate--tRNA(Asp/Asn) ligase (Mycobacterium tuberculosis (strain ATCC 25618 / H37Rv)) (UniProt P9WFW3); test: Assay for Asp RNA synthetase-1 from Mycobacterium tuberculosis; format: functional; set-up: scale not given: direction of the effect not stated beside the values; settings: 30 µM; note: in the data most compounds retested in dose-response had high values
T1 sequence (whole entry): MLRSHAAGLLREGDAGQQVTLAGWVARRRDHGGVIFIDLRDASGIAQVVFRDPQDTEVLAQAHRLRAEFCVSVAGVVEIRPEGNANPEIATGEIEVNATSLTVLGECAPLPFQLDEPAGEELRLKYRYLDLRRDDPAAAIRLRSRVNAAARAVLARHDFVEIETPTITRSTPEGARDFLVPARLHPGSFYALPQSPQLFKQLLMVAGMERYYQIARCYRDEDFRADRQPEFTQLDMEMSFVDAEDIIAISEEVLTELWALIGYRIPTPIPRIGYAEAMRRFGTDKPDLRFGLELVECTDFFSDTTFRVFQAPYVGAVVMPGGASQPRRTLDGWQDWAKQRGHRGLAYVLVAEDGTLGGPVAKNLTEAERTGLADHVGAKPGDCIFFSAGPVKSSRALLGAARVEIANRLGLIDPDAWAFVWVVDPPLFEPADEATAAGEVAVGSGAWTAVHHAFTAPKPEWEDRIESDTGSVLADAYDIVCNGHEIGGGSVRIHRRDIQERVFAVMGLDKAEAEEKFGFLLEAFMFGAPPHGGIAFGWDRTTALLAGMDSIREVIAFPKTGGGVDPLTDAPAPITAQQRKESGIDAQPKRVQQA

[2] = molecular target: Shiga toxin 2 (Escherichia coli O157:H7) (UniProt P09385+P09386); test: E. coli 0.157:H7 Shiga Toxin SOP - stx2 screening assay; format: functional; set-up: scale not given: direction of the effect not stated beside the values; settings: 30 µM

Row | Structure (SMILES) | Percent Effect [1] [%] | Percent Effect [2] [%]
1 | Cc1noc(C)c1-c1cncc(C2CCCN2Cc2cncnc2)n1 (configuration not stated) | -2.78 | 0.369
2 | Cc1cccc2cc(CNCCCN3CCOCC3)c(=O)[nH]c12 | 0.253 | -27.9
3 | O=C(c1ccccn1)N1Cc2nccn2CC(COc2cccnc2)C1 (configuration not stated) | 3.15 | -14.8
4 | COc1cc(N2C[C@@H]3COC[C@]3(COCc3cccc(C)n3)C2)ncn1 | -0.107 | -2.46
5 | Cc1nccn1-c1cccc(C2CCCN(C3CCCCC3)C2)n1 (configuration not stated) | -3.11 | -8.84
6 | O=C(Nc1ccccn1)C1=NN(c2ccccc2)C(=O)CN1 | 0.657 | -27.9
7 | CN1C(=O)C(c2cccnc2)CC12CCN(C(=O)c1cccn1C)CC2 (configuration not stated) | 0.99 | -12.3
8 | COc1ccccc1OCC(=O)NS(=O)(=O)c1ccccc1Br | 5.46 | -14.2
9 | CC(C)c1nc(C2CCCN(C(=O)c3ccc4[nH]cnc4c3)C2)no1 (configuration not stated) | 2.42 | 0.178
10 | CCN1CCC2(C=C(C(=O)NC3CC3)c3ccccc32)CC1 | -0.796 | 1.55
11 | COCCN1C(=O)CC(N2CCN(c3ccc(F)cc3)CC2)C1=O (configuration not stated) | 1.23 | -24.6
12 | CCCn1c(C)c(CC(=O)NC)c2c1CC(C)(C)CC2=O | -1.07 | -13.3
13 | O=C1CC(c2ccc(F)c(F)c2)c2snc(C(=O)O)c2N1 (configuration not stated) | 3.57 | -5.34
14 | Cn1ccnc1CN1CCCN(C(=O)c2ccc(Cl)o2)CC1 | -4.19 | 17.7
15 | CC(C)(C)n1ncc2c1CCCC2NCc1cccc2c1OCO2 (configuration not stated) | -0.568 | -1.18
16 | N#CC1(C(=O)Nc2ccc(OC(F)F)cc2)CCCC1 | 3.4 | -2.03
17 | Cc1ccc(-c2cccc(-c3ccn(CCN4CCCC4)n3)c2)nn1 | -1.26 | -13.8
18 | CN(C)CC1CN(Cc2ccc3c(c2)OCO3)Cc2nccn2C1 (configuration not stated) | 9.35 | 4.74
19 | O=C(Cc1ccccn1)N1CCN(C(=O)c2cccc3[nH]ncc23)CC1 | -2.75 | 1.83
20 | C[C@@H]1CN(C(=O)c2ccc(C#N)nc2)CC[C@@]1(O)C1CCOCC1 | -2.71 | -2.97
21 | CCOC(CC)C(=O)NCCC(=O)N1CCN(c2ccccn2)CC1 (configuration not stated) | 2.61 | -11.4
22 | O=C(NCCN1CCc2ccccc2C1)c1scnc1Cl | 1.6 | -3.31
23 | Cc1nc(Nc2nnc(C)s2)cc(C2CCCN2C)n1 (configuration not stated) | 2.4 | -26.6
24 | CCN1CCN(CC(C)(O)c2cccc(C(F)(F)F)c2)CC1 (configuration not stated) | 3.38 | 6.41
25 | CCN1C[C@@H]2[C@@H](OC)CCN(S(=O)(=O)c3ccccc3)[C@@H]2C1 | -4.66 | -20.4
26 | CN(C)CC1(O)CCN(S(=O)(=O)c2ccc(F)c(F)c2)C1 (configuration not stated) | -2.99 | 4.61

Row | Structure (SMILES) | Percent Effect [1] [%] | Percent Effect [2] [%]
27 | CCn1cc2c(n1)CN(Cc1nccs1)CC2COCC1CC1 (configuration not stated) | 5.78 | -5.95
28 | Cc1nc2ccccc2nc1CN1CCCC1c1c(C)nn(C)c1C (configuration not stated) | -5.6 | -18.4
29 | Cc1ccc(C(=O)N2CCCC3(CCCC(=O)N3C)C2)cc1F (configuration not stated) | 3.71 | -5.85
30 | Cc1cc(NC(=O)NCc2ccccc2OC(F)F)n(C)n1 | -5.2 | -10.5
31 | O=C(c1cccnc1-n1cccn1)N1CCN(CC2CC2)CC1 | -1.91 | 7.9
32 | CCc1ccc(C(=O)N2CCCC(c3noc(CC)n3)C2)o1 (configuration not stated) | -2.33 | 10.6
33 | Brc1cc2c(cc1CN1CCC(N3CCCCC3)CC1)OCCO2 | -2.09 | -51.2
34 | CCc1cc(C(=O)N2CCCC2c2nc(C)c(F)c(O)n2)on1 (configuration not stated) | 2.22 | -57
35 | Cn1nccc1CNC(=O)Nc1cc(C(F)(F)F)c[nH]c1=O | 0.5 | 21
36 | c1ccc(CN2CCc3ncnc(-c4ccsc4)c3CC2)nc1 | 0.199 | -6.45
37 | CN(Cc1ccc(C#N)cc1)Cc1noc(C(C)(C)C)n1 | -2.67 | -19
38 | COc1ccc(CCC(=O)NC2CCC(O)CC2)cc1OC (configuration not stated) | -2.67 | 33
39 | CS(=O)(=O)c1ccccc1C(=O)NCC1Cc2ccccc2O1 (configuration not stated) | 9.98 | -13
40 | O=S1(=O)CCN(Cc2cccnc2)[C@H]2CCN(c3ncccn3)CC[C@H]21 | 1.96 | -36.2
41 | CC(c1ccco1)N(C)Cc1nc2c(cnn2C)c(=O)[nH]1 (configuration not stated) | -2.56 | -9.3
42 | CC(NC(=O)NCCNc1ncccn1)c1cccs1 (configuration not stated) | -2.58 | -27.7
43 | O=S(=O)(CCNCc1ccc2c(c1)CCO2)N1CCOCC1 | 0.97 | -25.2
44 | NC(=O)C1CCN(CCc2ccc(NC(=O)C3CCC3)cc2)CC1 | 3.99 | -2.25
45 | Cc1cccc(C(=O)NCCCN2CCN(c3ccccc3)CC2)c1 | 0.86 | -54
46 | CN(C)[C@@H]1CCN(c2ncccn2)[C@H]1Cc1ccccc1 | -0.0594 | -1.36
47 | COCCN1CCC(NCc2cccnc2)C1 (configuration not stated) | 4.4 | 15.8
48 | CC1=N[C@@]2(CC[C@@H]3CN(CC(=O)N(C)C)C[C@@H]32)C(=O)N1CC(C)C | -0.203 | -75.1
49 | CC(NC(=O)CCCOc1ccccc1Cl)c1ccncc1 (configuration not stated) | 5.49 | -35
50 | COc1ccc(OC)c(Sc2ncccc2C(=O)N(C)CCC#N)c1 | -6.44 | 13.3
51 | O=C(c1ccncc1)N1CCC(O)(Cn2ccc3ccncc32)CC1 | -0.194 | -14.9
